Results: PubChem BioAssay AID602244 (Sanford-Burnham Center for Chemical Genomics, 2012)
Among all 360,000 compounds or so, about 1,300 (0.36%) were called active. Only a selection was taken, and actives are over-represented in it overall. A number with no mark means an inactive call. Rule as the data show it: active = inhibition above about 34% (passing the limit was not always enough); inactive = the rest.

molecular target: C-X-C chemokine receptor type 6 (Homo sapiens) (UniProt O00574); assay: CXCR6 receptor inhibitors, primary screen, cell-based, beta-arrestin, luminescence, CHO-K1 PathHunter, 1536-well (AID 602244); details: at 20 µM, hits give high values;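 also: antagonist mode with CXCL16 agonist at 10 nM final; 0% = 10 nM CXCL16 with DMSO and 100% = unstimulated wells without agonist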
Sequence (O00574 whole entry, looked up): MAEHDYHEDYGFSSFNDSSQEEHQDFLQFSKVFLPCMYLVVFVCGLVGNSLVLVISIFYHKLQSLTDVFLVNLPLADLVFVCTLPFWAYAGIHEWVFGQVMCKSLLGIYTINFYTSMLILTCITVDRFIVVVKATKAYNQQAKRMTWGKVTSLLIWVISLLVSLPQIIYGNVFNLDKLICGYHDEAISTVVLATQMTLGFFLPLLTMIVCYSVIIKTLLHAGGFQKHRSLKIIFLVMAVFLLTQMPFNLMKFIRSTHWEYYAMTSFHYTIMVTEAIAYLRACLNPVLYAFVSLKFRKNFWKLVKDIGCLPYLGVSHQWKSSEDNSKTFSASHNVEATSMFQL

Compound	inhibition
Cc1ccc(NC(=O)CCC(=O)N/N=C/c2ccco2)c(C)c1	-4%
COc1ccccc1-c1cc(NC(C)=O)c2ncc(-c3ccc(F)cc3)n2c1	8.7%
O=[N+]([O-])c1c(NCCO)cc(Sc2nc3ccccc3s2)c2nonc12	94.3% (active)
CC1CN(c2cc(=O)n(-c3cccc(Br)c3)c(=O)[nH]2)CC(C)O1 (stereo not drawn)	-4.7%
CN1CCC(N(C)S(=O)(=O)c2ccc(NC(=O)c3cccc(C#N)c3)cc2)CC1	-0.9%
CSCCC(NS(=O)(=O)c1ccc(C)cc1)C(=O)NCCc1c[nH]c2ccccc12 (stereo not drawn)	-6%
O=C(CCS(=O)(=O)c1ccccc1)Nc1nc2c(s1)CCCC2	-0.7%
CC(=NNC(=S)N1CCCCCC1)c1ccccn1	19.5%
CC(C)CCNC(=O)c1cccnc1Sc1ccccc1	-0.4%
CCN(CC)Cc1csc2ccc(Br)cc12	5.6%
CC(C)OC(=O)CN1C(=O)C(=O)c2ccccc21	68% (active)
Nc1nc(Nc2ccccc2F)nc(NC2CCCCC2)c1[N+](=O)[O-]	-0.8%
O=C(NCCc1ccccc1)C1CCC(Cn2c(=O)c3ccccc3n(Cc3cccnc3)c2=O)CC1 (stereo not drawn)	-5.3%
Cc1ccc(-c2noc(CCC(=O)Nc3ccccc3N3CCN(C)CC3)n2)cc1	6%
CCCCN(CCCC)C(=O)CCS(=O)(=O)c1ccc2c(c1)n(C)c(=O)c(=O)n2C	-7.5%
CCN(CC)CCCNC(=O)CCn1nc(-c2ccc(Cl)cc2)ccc1=O	2.5%
NC(=O)C1=C[C@@H](c2ccc3c(c2)OCO3)C[C@@H](OCCCCO)O1	1.5%
COc1cccc2sc(N(CCCN(C)C)C(=O)CCS(=O)(=O)c3ccccc3)nc12	44.2% (active)
O=C(OCC(=O)N1CCc2ccccc21)C1CCCN1S(=O)(=O)c1ccc(Cl)cc1 (stereo not drawn)	-11.4%
CC(C)c1nc2sc3c(c2c(=O)n1N)CC(C)(C)OC3	2.4%
Cc1ccc(/C=N/NC(=O)CSc2nc3ccccc3o2)cc1	-6.5%
Cc1ccc(N2C(=O)SC(N(CC(=O)O)c3ccc(C)cc3)C2=O)cc1 (stereo not drawn)	4%

Compound	inhibition
COC(=O)c1ccccc1N=NNc1ccc([N+](=O)[O-])cc1	-5.2%
O=C(Nc1ccccc1C(=O)N1CCCCCC1)c1ccccc1Cl	10.2%
O=C(Nc1ccccc1Cl)/C(Cl)=C(\Cl)S(=O)c1ccccc1 (stereo not drawn)	93.1% (active)
CC(=O)c1ccc(S(=O)(=O)N(C)CCCC(=O)N(C)Cc2ccccc2F)cc1	0.4%
CCCCNC(=S)N/N=C1\CCCCc2ccccc21	37.6% (active)
O=C(NCc1ccccc1)C1=C[C@@H](C2CCCCC2)C[C@@H](OCc2ccc(CO)cc2)O1	6.4%
O=C1CC(c2cccc(F)c2)C2=C(CCCC2=O)N1 (stereo not drawn)	-9.4%
CC(C)c1ccc(S(=O)(=O)N2CCC3(CC2)OCCO3)cc1	-0.4%
CCOC(=O)N1CCC(Nc2c(NCCCN3CCN(CC)CC3)c(=O)c2=O)CC1	8.9%
N#Cc1c(NC(=O)c2ccc(N3CCOCC3)c([N+](=O)[O-])c2)sc2c1CCCC2	15.6%
O=C(COC(=O)c1cccc(Br)c1)Nc1cccc2c1C(=O)c1ccccc1C2=O	-9.2%
Cc1ccc(CCCOC(=O)C[N+]2(C)CCCCC2)cc1	-4.5%
O=C(C1CC(=O)N(c2ccc(F)cc2)C1)N1CCN(c2ccccc2)CC1 (stereo not drawn)	7%
Cc1c(NC(=O)C(C)Oc2cccc(Cl)c2)c(=O)n(-c2ccccc2)n1C (stereo not drawn)	-5%
O=C1NCC(c2ccccc2)(c2ccccc2)C(=O)N1	3.6%
S=C(NCCC1=CCCCC1)Nc1ccccc1	-7%
Cc1cc(OCCOc2cccc3cccnc23)c(C)cc1Cl	-1.8%
Cc1ccc(S(=O)(=O)N2CCOCC2)cc1NC(=O)c1ccncc1	-5.9%
O=c1ccc2c(-c3ccccc3S(=O)(=O)O)c3ccc(O)c(O)c3oc-2c1O	47.9% (active)
CC(=O)Nc1nc(C)c(Cc2ccccc2)c(=O)[nH]1	4.4%
O=C(c1ccccc1)C(Cn1cncn1)C(Sc1ccccc1)c1ccccc1 (stereo not drawn)	5.2%
COc1ccc(NC(=O)c2oc3ccc(S(=O)(=O)N4CCOCC4)cc3c2C)cc1	-0.9%

Compound	inhibition
O=C(C1CC(=O)N(C2CCCCC2)C1)N1CCN(c2ccccc2)CC1 (stereo not drawn)	37% (active)
Cc1cccc(N2C(=O)CC(SC(N)=Nc3ccccc3)C2=O)c1 (stereo not drawn)	2.2%
CC1CCC(NS(=O)(=O)c2ccc3c(c2)CC(=O)N3)CC1 (stereo not drawn)	-9.8%
COc1ccc(CN2CCNC(=O)C2CC(=O)NCc2cn[nH]c2-c2ccccc2)c(F)c1 (stereo not drawn)	-0.4%
CCN(CC)P(=O)(/C(Cl)=C\Nc1c(C)n(C)n(-c2ccccc2)c1=O)N(CC)CC	9.1%
C/C(=N\NC(=O)Cc1ccc(Cl)cc1)c1ccccn1	88.7% (active)
Cc1nn(C(C)CC(=O)O)c(C)c1C (stereo not drawn)	3.3%
c1ccc(-n2cccc2)c(N2CCCCC2)c1	-7.4%
CC(=O)N/C(=C\c1ccc(F)cc1)C(=O)NC(Cc1ccccc1)C(=O)O (stereo not drawn)	1.6%
CCN(CC)CCN1C(=O)C2C(C(=O)Nc3ccc(Br)cc3)C3C=CC2(O3)C1C(=O)NC1CCCCC1 (stereo not drawn)	7.8%
O=C(COc1nsnc1N1CCOCC1)Nc1ccccc1Cl	-3.6%
O=[N+]([O-])/C=C/c1ccc2c(ccn2Cc2ccccc2)c1	73.1% (active)
Cc1cc(C)nc(S/C=C/C(=O)c2ccccc2)n1	46.1% (active)
COc1ccccc1OCCNC(=O)c1cc([N+](=O)[O-])cc([N+](=O)[O-])c1	-9.6%
O=C1CCC(=O)N1CCC(=O)N(C(=O)NC1CCCCC1)C1CCCCC1	0%
CC1(C)OC(=O)C2=C(C[C@@H](C3CCCCC3)O[C@@H]2c2ccc(Cl)cc2)O1	8.1%
Cc1ccc(/C=N/NC(=O)C(NC(=O)c2ccccc2)c2n[nH]c(=O)c3ccccc23)cc1 (stereo not drawn)	-2.3%
CCO[C@H]1OC(C(=O)N2CCN(Cc3ccccc3)CC2)=C[C@@H](c2cn(C(C)=O)c3ccccc23)[C@@H]1CCCO	-0.6%
Cc1ccc(-c2ccnc3[nH]n(-c4ccccc4)c(=O)c23)cc1	12.9%
CCCNC(=O)c1onc(CSc2ccc(F)cc2)c1C(=O)NC(C)C	2.3%
O=C(c1ccc(Cl)c(S(=O)(=O)N2CCCCCC2)c1)N1CCN(c2ccc(O)cc2)CC1	-20.6%
COc1ccc(NC(=O)/C(Cl)=C(/Cl)S(=O)Cc2ccc(C)cc2)cn1 (stereo not drawn)	94.9% (active)

Compound	inhibition
O=[N+]([O-])c1ccc(N=NNc2ccc([N+](=O)[O-])cc2)cc1	39.7% (active)
Cc1ccc(C(=O)CNc2ccc(F)cc2)cc1	46.4% (active)
Cc1ccc(NC(=O)CCC(=O)c2ccc(Br)cc2)cc1	-2.1%
CCCCCCCCCCOC(=O)Cn1c(COc2cccc(OC)c2)[n+](C)c2ccccc21	47.7% (active)
CC(NC(=O)Nc1cccc([N+](=O)[O-])c1)c1ccc2c(c1)OCO2 (stereo not drawn)	7.9%
COc1ccc(-c2csc(Cc3nc(O)cs3)n2)cc1	66.9% (active)
COCCCNC(=S)NC(=O)c1ccc([N+](=O)[O-])cc1	75% (active)
Cc1ccc(/C=N/NC(=O)C2=NNC(c3ccccc3)(c3ccccc3)C2)c(O)c1	49.2% (active)
CCOn1c(=O)c(=O)n(O)c2ccccc21	3.7%
Cc1ccc(CCNC(=O)C2CCN(S(=O)(=O)N3CCCC3)CC2)cc1	0.7%
Cc1ccc(S(=O)(=O)N2CC[C@H]3[C@@H](C2)C(=O)C[C@@H](c2ccccc2)N3S(=O)(=O)c2ccc(C)cc2)cc1	-1.4%
COc1ccc(C(C)(NC(C)=O)c2nc(-c3ccc(S(C)(=O)=O)cc3)cs2)cc1 (stereo not drawn)	1.5%
CCc1nn(-c2cc(Oc3cccc4ccccc34)nc(-c3ccccc3)n2)c(N)c1C#N	0.4%
CC1CCC(C(C)C)C(=O)/C1=C\c1ccc(NC(=O)CCC(=O)O)cc1 (stereo not drawn)	1%
O=C(c1ccncc1)N1CCN(S(=O)(=O)c2cc(C(F)(F)F)cc(C(F)(F)F)c2)CC1	-2.1%
CN(CC(=O)Nc1ccc(F)cc1)CC(=O)Nc1ccc(Cl)c(S(=O)(=O)N2CCOCC2)c1	-1%
CCCCc1nc2cc(C(=O)N3CCCCC3CCO)ccc2o1 (stereo not drawn)	4%
COc1ccc(C[C@H]2CN3C(=NC[C@H]3C)N2CCNC(=O)CCC2CCCCC2)cc1	5.3%
CC(C)(C)S(=O)(=O)c1ccccc1-c1noc(-c2ccccc2)c1C(N)=O	-0.6%
C=CCOc1ccc(Cl)cc1CNCCCN1CCOCC1	-3%
COCCNc1nc(-c2ccccc2)nc2c1oc1ccccc12	-2.7%
CCc1nc2c(OCCOc3ccccc3)cccn2c1N(C)C(=O)c1ccccc1F	4.8%
